Compound activity from PubChem.
KKLEB cytotox = cytotoxicity in KKLEB CF airway cells, primary screen, cytotoxicity control for CF NF-kB inhibitor project, cell-based, uHTS, fluorescence assay plates; activity change (cytotoxicity), % at 5 µM; KKLEB CF airway cells viability, ATPlite luminescence, overnight; stronger effect = lower value; cells stimulated with P. aeruginosa culture filtrate; AID 602141, 2011; 0.36% of 360,000 active;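 active = corrected activity change at or below -50% at 5 µM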
TWEAK-Fn14 inh = inhibitors of TWEAK-Fn14 signaling, primary screen, luciferase reporter cells, uHTS. TWEAK-stimulated Fn14 reporter cells, luciferase luminescence, 8 h. 2% of 360,000 active. inhibition, % at 10 µM. AID 1159606, 2016; in the data active = inhibition above about 50%
CF NFkB inh = inhibitors of PAF-induced NF-kB signaling, primary screen, cell-based, GFP fluorescence, uHTS; KKLEB NF-kB-GFP reporter, GFP fluorescence overnight; inhibition, % at 5 µM; 0.86% of 360,000 active;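 active = at least 50% inhibition at 5 µM, scaled per plate between neutral and stimulator controls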;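 note: PAF is a Pseudomonas aeruginosa culture filtrate used as stimulus; plate controls were PAF-stimulated DMSO wells for no effect and unstimulated DMSO wells for full effect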
LGR2 inh = inhibitors of bursicon-induced LGR2 CRE-luciferase signal, primary screen, cell-based, HEK293, CRE-luciferase reporter, bursicon stimulation. bursicon-stimulated, 4 h. 0.35% of 380,000 active. inhibition, % at 9.99 µM. Drosophila bursicon receptor LGR2 (rickets);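 active = drop in luminescence signal, shown as inhibition above about 50% in the replicate tests, limit read from the data, passing the limit was not always enough; inconclusive = probably only some replicates passing the limit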;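 note: agonist challenge used bursicon conditioned medium at about half maximal strength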
HIF-2a block = HIF-2a reporter inhibitors, primary screen, luminescence, 786-0 RCC cells. 786-0 RCC cells HIF-2a reporter, luciferase luminescence, overnight. inhibition, % at 18.8 µM. 0.72% of 360,000 active. AID 624352, 2012;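 active = inhibition of the luminescence signal of 40% or more relative to plate controls, in a single-dose primary screen at 18.75 µM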
hiPSC survival = enhancers of single-cell hiPSC survival, primary screen, ATPlite luminescence | 100% = ROCK inhibitor wells, 0% = DMSO | AID 602274, 2012 | 0.044% of 360,000 active | survival enhancement, % at 20 µM; in the data active = survival enhancement above about 18%;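 note: cells exposed to compounds for 16 hours before the ATP read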
* hit, by the source's call. Rows were chosen to be rich in hits. Some 2.3% of all compounds tested hit in one or more screens of this group.

What do the screens show for `CCN(CC)CCCNC1=C(Cl)C(=O)c2ccccc2C1=O`?
KKLEB cytotox: -2.2; TWEAK-Fn14 inh: 19.5; CF NFkB inh: 64.7*; LGR2 inh: 77.2*; HIF-2a block: 83.8*; hiPSC survival: -0.7

Results for Nc1nc(CCl)nc(Nc2ccc3ccccc3c2)n1 ?
KKLEB cytotox: -36.6; TWEAK-Fn14 inh: 15.7; CF NFkB inh: 78.3*; LGR2 inh: -100.0; HIF-2a block: -125.3; hiPSC survival: -0.1

Results for Cn1c(=N)n(CC(=O)c2ccccc2)c2ccccc21 ?
KKLEB cytotox: -16.1; TWEAK-Fn14 inh: 45.0; CF NFkB inh: -19.8; LGR2 inh: -10.2; HIF-2a block: -63.2; hiPSC survival: -0.5

How did NC(=O)c1cc2c3ccccc3ccn2c1-c1ccccc1 do in these assays?
KKLEB cytotox: -5.4; TWEAK-Fn14 inh: 52.5*; CF NFkB inh: 19.6; LGR2 inh: -52.0; HIF-2a block: -113.0; hiPSC survival: -0.3

Results for Cc1ccnc(NC(=O)/C=C/c2ccccc2[N+](=O)[O-])c1 ?
LGR2 inh: -13.6

What do the screens show for `Cc1ccc(S(=O)(=O)NCC[C@@H]2CC[C@@H](NC(=O)Nc3ccccc3F)[C@@H](CO)O2)cc1`?
LGR2 inh: 6.4

What do the screens show for `CCN1CCN(c2cc3c(cc2F)c(=O)c(C(=O)O)cn3C2CC2)CC1`?
KKLEB cytotox: 17.1; TWEAK-Fn14 inh: 60.1*; CF NFkB inh: -11.3; LGR2 inh: -14.6; HIF-2a block: 11.6; hiPSC survival: -0.7

What do the screens show for `CC1CCC(=C(C#N)c2nc(-c3cc4ccccc4oc3=O)cs2)CC1` (stereo not drawn)?
KKLEB cytotox: -11.5; TWEAK-Fn14 inh: 54.0*; CF NFkB inh: 7.1; HIF-2a block: -242.2; hiPSC survival: -5.4

Results for CCOC(=O)N1CCN(C(=O)CSCC(=O)Nc2nc(-c3ccc(-c4ccccc4)cc3)cs2)CC1 ?
KKLEB cytotox: 3.5; TWEAK-Fn14 inh: 93.1*; CF NFkB inh: -33.7; LGR2 inh: 51.4*; HIF-2a block: -205.7; hiPSC survival: -1.6

What do the screens show for `O=C(C[C@@H]1C=C[C@@H](NC(=O)Nc2ccccc2F)[C@@H](CO)O1)NCc1ccccc1`?
LGR2 inh: -4.2

How did CC(C)C[C@@H](CN1CCC[C@@H]1CN1C(=S)NC[C@@H]1Cc1ccc(O)cc1)N1C[C@H](Cc2ccc(O)cc2)N(CC2CCCCCC2)C1=S do in these assays?
KKLEB cytotox: -1.7; TWEAK-Fn14 inh: 29.9; CF NFkB inh: 28.7; LGR2 inh: -15.7; HIF-2a block: -31.4; hiPSC survival: -1.0

Results for CN1C(=O)c2cc(NC(=O)Nc3ccccc3)ccc2OC[C@@H]2O[C@H](CC(=O)O)CC[C@H]21 ?
LGR2 inh: 9.3

How did Cc1ccc(C(=O)Nc2ncc(C)s2)s1 do in these assays?
KKLEB cytotox: -22.4; TWEAK-Fn14 inh: 57.3*; CF NFkB inh: -6.8; LGR2 inh: -3.2; HIF-2a block: -84.1; hiPSC survival: -0.1

How did CCOC(=O)C1=C(C)N=c2s/c(=C3\C(=O)Nc4ccccc43)c(=O)n2C1c1ccc2c(c1)OCO2 (stereo not drawn) do in these assays?
KKLEB cytotox: 2.9; TWEAK-Fn14 inh: -0.9; CF NFkB inh: -2.4; HIF-2a block: 28.1; hiPSC survival: -2.3

How did Cc1coc2c1C(=O)C(=O)c1c-2ccc2c1CCCC2(C)C do in these assays?
KKLEB cytotox: -16.3; TWEAK-Fn14 inh: 32.8; CF NFkB inh: 69.7*; LGR2 inh: -7.6; HIF-2a block: -44.9; hiPSC survival: -0.1

How did CN1c2ccccc2C(C)(C)C12C=Cc1cc(O)ccc1O2 (stereo not drawn) do in these assays?
KKLEB cytotox: -1.6; TWEAK-Fn14 inh: 53.4*; CF NFkB inh: -5.8; LGR2 inh: 17.9; HIF-2a block: 36.7; hiPSC survival: -2.6

How did C=CCOC(=O)Nc1snnc1C do in these assays?
KKLEB cytotox: 0.4; TWEAK-Fn14 inh: -4.1; CF NFkB inh: 16.2; LGR2 inh: -17.5; HIF-2a block: 15.0; hiPSC survival: 1.0

How did CCCCCCCn1c2c(c(=N)c3ccccc31)CCC2 do in these assays?
KKLEB cytotox: -29.0; TWEAK-Fn14 inh: 56.2*; CF NFkB inh: 38.7; LGR2 inh: 27.2; HIF-2a block: -18.4; hiPSC survival: -0.6

Results for c1ccc2c(c1)Nc1cc3ccccc3cc1S2 ?
KKLEB cytotox: 9.7; TWEAK-Fn14 inh: -20.5; CF NFkB inh: -0.6; LGR2 inh: 4.6; HIF-2a block: -142.9; hiPSC survival: -0.7

How did CC(=O)N1C[C@@H]2[C@H](c3ccccc31)[C@@H](CO)N2C(=O)CC1CC1 do in these assays?
LGR2 inh: 3.5

Results for COc1ccc(CN(C)C[C@@H]2Oc3ccc(NC(=O)C4CC4)cc3CC(=O)N([C@H](C)CO)C[C@H]2C)cc1 ?
LGR2 inh: -3.6

How did CCCc1cn(CC[C@H]2CC[C@@H](NC(=O)Nc3ccccc3F)[C@@H](CO)O2)nn1 do in these assays?
LGR2 inh: 13.1

Results for CN(C)C(=O)C[C@@H]1CC[C@H](NC(=O)C2CC2)[C@H](CO)O1 ?
LGR2 inh: 4.0

Results for CC(=O)c1c(C)[nH]c(C(=O)OCCOc2ccccc2)c1C ?
KKLEB cytotox: -15.6; TWEAK-Fn14 inh: -19.4; CF NFkB inh: -6.0; LGR2 inh: 67.5*; HIF-2a block: -57.8; hiPSC survival: -0.4

Results for CC(C)NC(=O)N[C@@H]1CC[C@H](CCNS(=O)(=O)Cc2ccccc2)O[C@@H]1CO ?
LGR2 inh: 3.3

What do the screens show for `C[C@@H]1CN([C@@H](C)CO)C(=O)c2cc(NS(=O)(=O)c3cn(C)cn3)ccc2O[C@@H]1CN(C)C(=O)Nc1ccc2c(c1)OCO2`?
LGR2 inh: 3.5

What do the screens show for `Oc1c(Br)cc(Br)cc1C=Nc1ccc2c(c1)OCCO2`?
KKLEB cytotox: 18.4; TWEAK-Fn14 inh: 65.1*; CF NFkB inh: 36.4; LGR2 inh: 21.0; HIF-2a block: 9.2; hiPSC survival: -0.3

What do the screens show for `CCCc1cn(CC[C@H]2CC[C@@H](NS(=O)(=O)c3ccc(-c4ccccc4)cc3)[C@@H](CO)O2)nn1`?
LGR2 inh: -19.1

How did c1ccc(N2CCN(c3ncnc4scc(-c5cccs5)c34)CC2)cc1 do in these assays?
KKLEB cytotox: 0.0; TWEAK-Fn14 inh: 64.3*; CF NFkB inh: 27.4; LGR2 inh: 33.6; HIF-2a block: 8.4; hiPSC survival: -0.2

Results for CN(C)C(=O)C[C@H]1C[C@H]2c3cc(NC(=O)Nc4ccccc4)ccc3O[C@H]2[C@H](CO)O1 ?
LGR2 inh: 4.9
